{"source": "the supplement of paper PMC10105736"}
{"system": "CG7945", "experiment": "MAPPIT interaction score (arbitrary units); higher = stronger binary interaction signal, active = hit call of the paper", "conditions": "MAPPIT configuration: N-C; pair source set: Lit-BM-16;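 active = MAPPIT score above the 99th percentile of random reference set scores in the same batch; inactive = at or below it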", "protocol": "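MAPPIT in HEK293T cells: Drosophila bait and prey ORFs (from the FlyBi ORF collection) were co-transfected in quadruplicate, with two wells stimulated by erythropoietin. Interaction-dependent JAK-STAT activation was read out with a STAT-responsive firefly luciferase reporter. Positive calls use the 99th percentile of random reference set (RRS) scores within each batch […]. Batches Dvs01 and Dvs02 used the N-N configuration and Dvs04 the N-C configuration. Pairs come from FlyBi screens, CuraGen, DPiM, Finley Y2H, Lit-BM-16, Lit-BS-16 and RRS.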"}
{"substance": "DnaJ-1", "MAPPIT interaction score": "1.15 (inactive)"}
